Source: PubChem BioAssay (several laboratories)
BAP1 block: blocks human BAP1 ubiquitin-AMC hydrolysis; Q92560; recombinant BAP1, Ub-AMC hydrolysis fluorescence kinetic; active compounds read low; calls only at 20 µM; hit rate 0.48% among 72,000; AID 436;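 active = activity remaining at or below 50% of control, provided the compound also passes the data quality filters; inactive = the rest, including low values that fail the filters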;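 note: 100% = DMSO wells rate and 0% = substrate alone blank rate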
M1 antag: blocks the rat M1 muscarinic receptor response to acetylcholine; P08482; CHO-M1 cells, Fluo-4 calcium, ACh EC80 antagonist mode; active compounds read low; B-score at 10 µM; hit rate 3.4% among 64,000;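 active = calcium fluorescence response, raw or row-and-column corrected B-score, differing from the plate sample mean either way at a set confidence level, mostly lower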
Fluor 339 460: intrinsic fluorescence of library compounds, ex339/em460 – biochemical, MLSMR library, data from DPM-DC assay, artefact control, profiling panel; fluorescence fold increase at 10 µM; hit rate 5.5% among 65,000; compound autofluorescence, ex339/em460 nm, NADH buffer; active compounds read high; 1 = no-compound wells, NADH background; AID 709;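 active = at 10 µM, mean starting fluorescence two-fold or more over control wells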;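 note: signal is the first read of a kinetic run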
A340 absorber: absorbance at 340 nm; compound absorbance at 340 nm, fold over control; fold change at 10 µM; 65,000 tested, under 10 active;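 active = at 10 µM dose, initial 340 nm absorbance at least 2 fold that of control wells; inactive = change under 2 fold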;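 note: initial absorbance extrapolated from kinetic A340 decline of NADH oxidation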
M1 agonist: agonists of M1 muscarinic receptor; AID 626; hit rate 3% among 64,000; B-score at 10 µM; CHO-M1 cells, Fluo-4 calcium fluorescence, agonist mode; active compounds read high;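 active = fluorescence rise, raw or as B-score row- and column-corrected plate score, outside the 99.7% band of its plate's samples, either direction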
WNV protease inh: inhibitors of West Nile virus NS2B-NS3 protease | WNV NS2B-NS3 protease, fluorogenic substrate Ex360/Em465; active compounds read low | z-score (concentration not given with the values) | hit rate 0.18% among 65,000; in the data active = z-score below about -3
Target sequence (P06935 1371-1501 limits assumed): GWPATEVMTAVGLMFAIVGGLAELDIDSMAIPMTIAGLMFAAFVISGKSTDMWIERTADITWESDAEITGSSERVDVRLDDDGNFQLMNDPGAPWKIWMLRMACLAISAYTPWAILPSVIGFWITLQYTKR
Target sequence (P06935 1502-1679 limits assumed): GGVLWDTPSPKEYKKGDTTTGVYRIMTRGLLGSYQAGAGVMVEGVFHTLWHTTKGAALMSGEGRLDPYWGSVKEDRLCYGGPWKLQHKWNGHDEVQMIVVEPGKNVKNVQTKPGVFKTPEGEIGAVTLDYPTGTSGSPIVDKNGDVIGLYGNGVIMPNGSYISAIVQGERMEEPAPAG
M1 antag conf: confirmation of rat M1 muscarinic receptor antagonists; calcium response (max-min fluorescence) at 10 µM; hit rate 43% among 1,700; CHO-M1 cells, Fluo-4 calcium, ACh EC80 antagonism; active compounds read low; shares compounds with M1 antag;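 active = calcium response below the same-plate mean of wells given acetylcholine alone at its 80%-effect dose, minus 3 SD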;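 note: raw fluorescence intensity difference in arbitrary instrument units and not normalized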
mGluR4 antag: mGluR4 (human) activity, M1 antagonist secondary assay | shares compounds with M1 antag | CHO-mGluR4 calcium flux, Fluo-4 fluorescence, glutamate EC80; active compounds read low | fluorescence response (max-min) at 10 µM | hit rate 0.9% among 1,700 | AID 678;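 active = fluorescence response below the plate's average for near-maximal glutamate wells, less 3 SD of those wells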;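 note: raw unnormalized fluorescence span taken in the window right after glutamate addition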
* marks the source's active call; other numbers are inactive results. Shown are actives, neighbours in structure and some others; about 9.7% of the full set was active somewhere.

How did CCCN1C2CCCC1CC(NC(=O)c1ccccc1OCC)C2 (stereo not given) do in these assays?
BAP1 block: inactive; M1 antag: -3.85*; Fluor 339 460: 1.06; A340 absorber: 0.98; M1 agonist: 1.03; WNV protease inh: 0.17; M1 antag conf: 461*; mGluR4 antag: 237

What do the screens show for `CCN(CC)S(=O)(=O)c1cccc(C(=O)NC(C(=O)NC2=NCCS2)C(C)C)c1` (stereo not given)?
BAP1 block: inactive; M1 antag: 1.03; Fluor 339 460: 1.12; A340 absorber: 1.03; M1 agonist: -0.454; WNV protease inh: 0.28

Results for COC(=O)c1ccccc1NC(=O)c1cc(-c2cccs2)on1 ?
BAP1 block: inactive; M1 antag: -2.59*; Fluor 339 460: 2.04*; A340 absorber: 1.04; M1 agonist: -1.3; WNV protease inh: -0.32; M1 antag conf: 653; mGluR4 antag: 198

What do the screens show for `COc1cc([N+](=O)[O-])ccc1NC(=O)c1ccc(S(=O)(=O)N2CCCC2)cc1`?
BAP1 block: inactive

What do the screens show for `O=c1[nH]c(-c2ccccn2)nc2ccccc12`?
BAP1 block: inactive; M1 antag: 0.193; Fluor 339 460: 1.03; A340 absorber: 1.05; M1 agonist: -0.344; WNV protease inh: 0.93

How did CCOC(=O)c1nn(-c2ccccc2)c(C#N)c1NC(=O)c1nn(CC)cc1Br do in these assays?
BAP1 block: inactive; M1 antag: 0.36; Fluor 339 460: 1.18; A340 absorber: 0.98; M1 agonist: 0.582; WNV protease inh: -1.06

Results for Clc1ccc(CN2C3=NCCN3c3ccccc32)cc1Cl ?
BAP1 block: inactive; M1 antag: -3.22*; Fluor 339 460: 1.13; A340 absorber: 1.02; M1 agonist: -1.47; WNV protease inh: -0.07; M1 antag conf: 399*; mGluR4 antag: 247

Results for Cn1c(=O)c2c(nc(OCc3cccnc3)n2Cc2c(F)cccc2Cl)n(C)c1=O ?
BAP1 block: inactive; M1 antag: -1.15*; Fluor 339 460: 1.1; A340 absorber: 0.99; M1 agonist: 0.736; WNV protease inh: -0.2; M1 antag conf: 509*; mGluR4 antag: 248

What do the screens show for `Cc1ccc(C(=O)C2CCN(CC(=O)NC3CCCCC3)CC2)cc1`?
BAP1 block: inactive; M1 antag: -4.63*; Fluor 339 460: 1.07; A340 absorber: 1.01; M1 agonist: -1.28; WNV protease inh: -0.39; M1 antag conf: 545*; mGluR4 antag: 222

Results for CC(=O)c1ccc(C(C)(C)c2ccc(C(C)=O)s2)s1 ?
BAP1 block: inactive; M1 antag: -2.59*; Fluor 339 460: 1.08; A340 absorber: 1.02; M1 agonist: -0.01; WNV protease inh: 1.23; M1 antag conf: 518*; mGluR4 antag: 263

Results for NC(=O)c1cc2c(ccc3ccccc32)oc1=Nc1cccc2ccccc12 ?
BAP1 block: inactive

Results for OCC1CCCN(Cc2ccc(-c3ccccc3)cc2)C1 (stereo not given) ?
BAP1 block: inactive; M1 antag: -2.85*; Fluor 339 460: 1.03; A340 absorber: 1.04; M1 agonist: -0.286; WNV protease inh: -0.29; M1 antag conf: 392*; mGluR4 antag: 263

How did CC(C)(C)c1ccc(OCC(=O)Nc2ccc3oc(-c4ccncc4)nc3c2)cc1 do in these assays?
BAP1 block: inactive

What do the screens show for `CCN(CC)CCNC(=O)c1sc2nc(-c3ccccc3)cn2c1C`?
BAP1 block: inactive; M1 antag: -0.793*; Fluor 339 460: 1.07; A340 absorber: 1.01; M1 agonist: 0.0276; WNV protease inh: 2.04; M1 antag conf: 345*; mGluR4 antag: 212

What do the screens show for `COc1ccc(Nc2nc(N)nc(CN3CCC(Cc4ccccc4)CC3)n2)cc1`?
BAP1 block: inactive; M1 antag: -10*; Fluor 339 460: 1.09; A340 absorber: 1.07; M1 agonist: -1.36; WNV protease inh: 1.57; M1 antag conf: 319*; mGluR4 antag: 265

What do the screens show for `COc1ccc(C(=O)Nc2ccc(-c3nc4ncccc4o3)cc2)cc1OC`?
BAP1 block: inactive

Results for Cc1c(C(=O)NCc2cccnc2)oc2ccc(S(=O)(=O)N3CCCCC3)cc12 ?
BAP1 block: inactive; M1 antag: -0.365; Fluor 339 460: 1.03; A340 absorber: 0.99; M1 agonist: 2.06; WNV protease inh: 0.06

Results for CCOC(=O)COc1cc2c3c(c(=O)oc2cc1C)CCCC3 ?
M1 antag: -17.2*; Fluor 339 460: 1.84; A340 absorber: 1.06; M1 agonist: 1.53; WNV protease inh: -0.79; M1 antag conf: 119*; mGluR4 antag: 271

How did Cc1cc(C)n(-c2nncn2/N=C/c2ccccc2F)n1 do in these assays?
BAP1 block: inactive; M1 antag: -3.33*; Fluor 339 460: 1.03; A340 absorber: 1.01; M1 agonist: -1; WNV protease inh: -0.24; M1 antag conf: 576; mGluR4 antag: 233

How did O=C(O)CCC(=O)N1N=C(c2cccs2)CC1c1ccccc1F (stereo not given) do in these assays?
BAP1 block: inactive

Results for CCOc1ccc(C(=O)Nc2ccc(N3CCCC3)cc2)cc1 ?
BAP1 block: inactive; M1 antag: -0.312; Fluor 339 460: 1.16; A340 absorber: 1.06; M1 agonist: -0.188; WNV protease inh: -0.92

What do the screens show for `CC(O)c1nc2ccccc2n1Cc1nnc(-c2ccc(Cl)cc2)o1` (stereo not given)?
BAP1 block: inactive; M1 antag: 0.077; Fluor 339 460: 1.07; A340 absorber: 1.02; M1 agonist: -1.02; WNV protease inh: 1.94

How did Cn1c(-c2ccc3c(c2)OCO3)cnc1NCc1cccc(Cl)c1 do in these assays?
BAP1 block: inactive; M1 antag: -16.6*; Fluor 339 460: 1.21; A340 absorber: 1.05; M1 agonist: -1.2; WNV protease inh: 1.23; M1 antag conf: 109*; mGluR4 antag: 221

What do the screens show for `CN1CCN(CC(=O)N2c3ccccc3C(=O)Nc3cccnc32)CC1`?
BAP1 block: inactive; Fluor 339 460: 0.99; A340 absorber: 0.97; WNV protease inh: -1.43; mGluR4 antag: 209

Results for Cc1csc(NC(=O)CSc2nnc(-c3ccoc3C)n2CCc2ccccc2)n1 ?
BAP1 block: inactive; Fluor 339 460: 1.08; A340 absorber: 1.01; WNV protease inh: -1.16

How did Cc1ccc(S(=O)(=O)N(CC(=O)N2CCC(C(N)=O)CC2)c2cccc(C(F)(F)F)c2)cc1 do in these assays?
BAP1 block: inactive; M1 antag: -7.27*; Fluor 339 460: 1.04; A340 absorber: 0.99; M1 agonist: -0.304; WNV protease inh: 0.7; M1 antag conf: 624; mGluR4 antag: 217

Results for O=C(Nc1ccc(NC(=O)c2ccc(-c3cccc([N+](=O)[O-])c3)o2)cc1)c1ccco1 ?
BAP1 block: inactive

Results for N#CC1=C(N)N2C(=C(C#N)C1c1ccccc1)Sc1ccccc12 (stereo not given) ?
BAP1 block: inactive; M1 antag: 0.565; Fluor 339 460: 1.1; A340 absorber: 1.09; M1 agonist: 25.9; WNV protease inh: 0.71

How did O=S(=O)(Nc1ccc2c(c1)OCCO2)c1ccc2c(c1)OCCO2 do in these assays?
BAP1 block: inactive
